esBAF inh: blocks esBAF chromatin remodeling in mouse ES cells. reporter increase, % at 12.5 µM. Bmi1-luciferase knock-in reporter, 24 h; 100% = twice the neutral-well signal. 350,000 tested, 2% active. AID 602393; in the data active = activation above about 40%; inconclusive = no clear call, values can overlap the other calls;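 note: 0% = median of the plate's neutral control wells and 100% = double that signal; a rise in the Bmi1 reporter signal indicates esBAF inhibition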
Wnt act: Wnt/beta-catenin pathway activation. Wnt/beta-catenin reporter cell assay, activator, plate reader. AID 743398. 300,000 tested, 1.2% active. activation, % at 9.35 µM; in the data active = activation above about 30%, passing the limit was not always enough; inconclusive = no clear call, values can overlap the other calls;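 note: 0% = neutral control wells and 100% = positive control wells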
Rtt109 HAT inh: inhibitors of Candida albicans Rtt109/Vps75 histone acetyltransferase; Q5AAJ8; purified Rtt109/Vps75, ThioGlo CoA-SH fluorescence, 4 h; inhibition, % at 34.9 µM; 330,000 tested, 0.16% active; AID 540336;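 active = inhibition of at least 50% in every replicate; inconclusive = best replicate reaches 50% inhibition but some replicates fall short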
Target sequence (Q5AAJ8 whole entry, looked up): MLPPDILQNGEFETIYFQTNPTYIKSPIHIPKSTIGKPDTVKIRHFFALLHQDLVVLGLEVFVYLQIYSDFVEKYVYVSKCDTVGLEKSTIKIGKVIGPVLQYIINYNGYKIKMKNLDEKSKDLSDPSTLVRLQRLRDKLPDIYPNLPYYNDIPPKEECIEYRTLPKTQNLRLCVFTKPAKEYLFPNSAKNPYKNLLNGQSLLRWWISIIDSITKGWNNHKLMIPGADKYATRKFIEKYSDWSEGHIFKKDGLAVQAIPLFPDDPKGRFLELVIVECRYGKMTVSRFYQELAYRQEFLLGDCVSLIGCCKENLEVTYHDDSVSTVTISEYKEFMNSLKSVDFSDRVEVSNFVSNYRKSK
Statin myotox sup: suppressors of simvastatin-induced myotoxicity in C2C12 myotubes; ATP luminescence, 48 h; scaled: DMSO 0, geranylgeraniol control 100; rescue of ATP level, % at 7.49 µM; 330,000 tested, 0.78% active; AID 602340;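 active = mean ATP rescue above about 67%, or every replicate alone reaching that limit, limit read from the data, passing the limit was not always enough; inconclusive = no clear call, values can overlap the other calls; inactive = mean under the limit and some replicate under it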;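 note: myotubes were challenged with 10 µM simvastatin during compound exposure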
MITF act: MITF TRPM1 promoter activation in melanoma cells | SK-MEL-5 TRPM1-promoter luciferase, 24 h; % of positive control, neutral wells = 0 | 300,000 tested, 0.75% active | activation, % at 12.5 µM;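 active = mean activation of at least 80% with every replicate also reaching 80%; inconclusive = mean reaches 80% but some replicate falls short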;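 note: 0% = neutral control wells and 100% = parthenolide positive control wells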
* marks the source's active call; other numbers are inactive results; ? = inconclusive; . = not tested or not shown. Compounds with a hit are over-represented: about 3.1% of the library has one in this group of screens.

SMILES | esBAF inh | Wnt act | Rtt109 HAT inh | Statin myotox sup | MITF act
NNC(=O)C(Cc1ccc(O)cc1)N1Cc2ccccc2C1=O (stereo not given) | -7.2 | -2.0 | -0.5 | 1.0 | -5.3
O=C(Nc1ccc(Cl)cn1)c1ccc(COc2ccccc2Br)o1 | 87.7* | 0.9 | -0.9 | 4.0 | 52.0
CC(C)c1cn(CC[C@H]2CC[C@@H](NS(=O)(=O)c3ccccc3)[C@@H](CO)O2)nn1 | 3.4 | . | . | 1.5 | .
CC(C)c1cc(C(=O)Nc2cccc(Cl)c2)no1 | 30.8 | . | -7.6 | -18.6 | 89.6*
O=C(c1ccc(F)cc1)c1ccc(N2CCCCC2)cc1 | 35.8 | 39.8* | 0.0 | 2.7 | 103.0*
CCOc1ccc(C2C(C(=O)c3ccco3)=C(O)C(=O)N2Cc2cccnc2)cc1 (stereo not given) | 5.2 | 35.4* | 7.6 | 11.2 | .
O=C(O)C[C@@H]1CC[C@@H](NC(=O)Nc2ccccc2)[C@@H](CO)O1 | -3.9 | . | . | -4.6 | .
COc1cccc(C(=O)Nc2nnc(-c3ccccc3)s2)c1 | 18.0 | 35.5* | 20.2 | -1.3 | ?
Cc1ccc(-c2cc(C(=O)NCc3ccccn3)c3ccccc3n2)cc1C | 48.4* | . | -1.7 | 6.8 | 32.9
O=C(Nc1cccc(Cl)c1)c1nc[nH]c1C(=O)NCCCNC(=O)c1[nH]cnc1C(=O)Nc1cccc(Cl)c1 | 2.7 | -8.5 | -6.8 | 105.8* | 12.4
C[C@@H]1CN([C@@H](C)CO)C(=O)c2cc(NC(=O)Nc3ccc4c(c3)OCO4)ccc2O[C@@H](C)CCCCO[C@H]1CN(C)Cc1ccncc1 | 57.2* | . | . | . | .
CC(O)CN=c1cc(-c2ccccc2)oc2ccc(Cl)cc12 (stereo not given) | -8.8 | . | -2.3 | -2.5 | ?
O=C(CN1C(=O)CCC1=O)Nc1nc(-c2ccccn2)cs1 | -2.9 | -1.3 | -3.0 | 7.8 | -0.2
C[C@H](CO)N1C[C@H](C)[C@H](CN(C)S(=O)(=O)c2ccc(F)cc2)Oc2c(NC(=O)Nc3cccc4ccccc34)cccc2C1=O | 3.6 | . | . | -9.8 | .
CCn1cc(S(=O)(=O)CC(=O)Nc2ccc3c(c2)OCO3)c2ccccc21 | 7.9 | 34.8* | -7.2 | -6.1 | .
O=S(=O)(Nc1cccc2cccnc12)c1ccc(S(=O)(=O)N2CCCC2)cc1 | -2.7 | . | -2.2 | 70.4* | -14.8
O=C(Oc1ccc(Cl)cc1N1C(=O)CCC1=O)c1ccco1 | -8.7 | -4.7 | 0.2 | 65.8* | 10.6
CC(C)c1ccc(NC(=O)c2csnn2)cc1 | -12.1 | 20.0 | -9.8 | 10.9 | 84.2*
COc1ccc(NC(=O)CSc2nncs2)cc1S(=O)(=O)N1CCCCC1 | 8.6 | 6.9 | 5.7 | 7.2 | -14.1
CC(C)c1cc(CNC(=O)CCc2nnc(CCCc3ccccc3)o2)on1 | . | ? | . | . | 51.5
CCCCN1CCc2c([nH]c3ccccc23)C1=O | 68.6* | . | -4.9 | -16.0 | 75.2
O=C(C[C@H]1CC[C@@H](NC(=O)CC2CC2)[C@@H](CO)O1)NCc1ccc(Cl)cc1 | -0.7 | . | . | 13.8 | .
COCCNC(=O)c1noc2c1CCc1cc(OC)ccc1-2 | 36.3 | . | -7.2 | 6.8 | 77.3
Cc1ccccc1S(=O)(=O)NCC[C@H]1CC[C@H](NC(=O)C2CC2)[C@@H](CO)O1 | 1.7 | . | . | -2.6 | .
CC1Cc2nc(SCC(=O)N3CCCC3)n(C)c(=O)c2S1 (stereo not given) | -3.6 | -6.1 | -1.5 | 6.0 | .
SMILES | esBAF inh | Wnt act | Rtt109 HAT inh | Statin myotox sup | MITF act
CCNC(=O)[C@@H]1[C@@H](CO)[C@@H]2Cn3c(ccc(-c4ccccc4)c3=O)[C@@H]2N1Cc1ccccc1 | 3.5 | . | . | 22.3 | .
COc1ccc(C(O)c2ncc(-c3ccc4ccccc4c3)[nH]2)cc1 (stereo not given) | 14.2 | . | . | -0.5 | .
O=C(Nc1cccnc1)c1cc(-c2ccc(Cl)c(Cl)c2)on1 | 7.3 | 14.1 | -0.7 | 16.8 | 15.9
O=C1CC(NS(=O)(=O)c2cccs2)CN1c1ccc(F)cc1 (stereo not given) | 47.3* | -3.2 | 1.1 | 12.0 | 5.7
Cc1ccc(OCC(O)CNC(=O)c2ccccc2C(=O)O)cc1 (stereo not given) | 5.5 | . | -2.8 | 104.9* | 8.9
Cc1ccc(-c2nnc(-c3ccccc3)o2)cc1Br | . | 34.9* | 8.6 | . | 34.1
O=C(C[C@@H]1CC[C@H]2[C@@H](COC[C@@H](O)CN2S(=O)(=O)c2ccc(Cl)cc2)O1)N[C@H]1CCN(Cc2ccccc2)C1 | -2.8 | . | . | -13.6 | .
Cc1ccc(Nc2nc(-c3ccc(O)c(O)c3)cs2)nc1 | . | -13.7 | . | . | .
CC1CC(c2ccccc2)n2nc(N3C(=O)c4ccccc4C3=O)nc2N1 (stereo not given) | -2.8 | -0.5 | -0.3 | 100.8* | -10.1
Cc1ccsc1-c1nc(-c2ccccc2)c(-c2ccccc2)[nH]1 | -3.2 | 53.1* | -4.3 | -12.8 | .
O=C(CSCC(=O)Nc1nc(-c2ccc3c(c2)OCO3)cs1)Nc1nccs1 | 44.5* | 23.6 | -8.1 | 5.4 | 11.7
